TDP1 block: inhibitors of human tyrosyl-DNA phosphodiesterase TDP1; Potency, µM (series often up to 130 µM), for inactives: at the top dose activity change, negative = inhibition, most hits filed as inhibitors; recombinant TDP1, AlphaScreen DNA substrate cleavage; AID 485290; hit rate 0.28% among 350,000; further: on the % scale 0 is the no-effect control and ±100 the full control effect; nearly all actives have a fitted effect of over 40% in size
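Tdp1 1 nM final; 15 min RT w/ cpd; substrate 15 nM, 5 min; beads 10 ug/ml, 10 min; AlphaScreen read. Neg ctrl: no enzyme.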
ClpP mod: qHTS Assay for Activators of ClpP; purified B. subtilis ClpP, FRET peptide cleavage, 20 min; Potency, µM (top dose mostly 57.5 µM), for inactives: at the highest dose activity change, negative = active; ATP-dependent Clp protease proteolytic subunit (Bacillus subtilis (strain 168)), P80244; hit rate 1.9% among 340,000; active means well fitted falling curve with a large enough effect; inconclusive means small, poorly fitted or top-dose-only effect; inactive means no such curve, though single readings can be large or run the other way; further: the source files actives as falling curves though it sought activators and does not explain the sign; nearly all actives have a fitted effect of over 65% in size
Target sequence (P80244 whole entry, looked up): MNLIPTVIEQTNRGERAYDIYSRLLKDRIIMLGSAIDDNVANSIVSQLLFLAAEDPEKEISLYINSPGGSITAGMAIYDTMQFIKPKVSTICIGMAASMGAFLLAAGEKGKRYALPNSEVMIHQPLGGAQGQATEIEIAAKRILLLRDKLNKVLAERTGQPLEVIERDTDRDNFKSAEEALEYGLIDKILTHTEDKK
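Purified B. subtilis ClpP, 10 microg/mL final in Tris/HCl pH8 with KCl, BSA, glycerol and Tween-20, cleaved an Abz/nitrotyrosine-quenched decapeptide. Fluorescence (ex 320, em 430) was read at 0 and 20 min at room temperature. Delta was normalized to 5.8 microM ADEP and DMSO/no-enzyme controls.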
TDP1 cell CPT: DT40-hTDP1 cell growth loss with CPT | chicken DT40 Tdp1-/-;hTDP1 cells + 20 nM CPT, ATP luminescence, 48 h | hit rate 12% among 420,000 | Potency, µM (doses to about 46.2 µM), without a hit: at the top dose activity change, negative = growth inhibition, actives largely listed as inhibitors | AID 686979; further: on the % scale 0 is the no-effect control and ±100 the full control effect; nearly all actives have a fitted effect of over 55% in size
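Chicken DT40 Tdp1-/- cells complemented with human TDP1, 400 cells/well, exposed to compounds plus 20 nM camptothecin for at least 48 h at 37 C; viability read as ATP content by CellTiter-Glo luminescence.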
TDP1 cell noCPT: qHTS for Inhibitors of human tyrosyl-DNA phosphodiesterase 1 (TDP1): qHTS in cells in absence of CPT | Potency, µM (doses to about 46.2 µM), for inactives: at the top dose activity change, negative = growth inhibition, usual class: inhibitors | DT40 Tdp1-/- hTDP1 cells, no CPT, ATP luminescence, 48 h | AID 686978, 2013 | hit rate 15% among 420,000; further: on the % scale 0 is the no-effect control and ±100 the full control effect; nearly all actives have a fitted effect of over 55% in size
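Readout: luminescence from CellTiter-Glo after 30 min in the dark at RT. Cells: DT40 Tdp1-/- with stable hTDP1, 400/well. Exposure: compounds alone, ≥48 hr, 37 °C.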
An asterisk follows results filed as active; ? = inconclusive; nt = no result shown; [ ] = remark or other dose. Compounds with a hit are over-represented: about 17% of the library has one in this group of screens. Unless noted, the call rests on the fitted dose curve; in most records, active means well fitted curve in the direction sought with a large enough effect; inconclusive means small, poorly fitted or top-dose-only effect, or another doubt; inactive means no such curve, though single readings can be large; an effect the other way counts as inactive or inconclusive. Potency means the concentration at half of the fitted maximal effect.

SMILES | TDP1 block | ClpP mod | TDP1 cell CPT | TDP1 cell noCPT
Cc1nn(-c2ccccc2)c2c1C(c1ccc(Br)s1)C(C#N)=C(N)O2 (configuration not stated) | 10% | -1% | ? | 12µM*
Cc1ccc(C(=O)N[C@@H](C)CN2C3=NC[C@H](C(C)C)N3C[C@H]2Cc2ccc(O)cc2)cc1Br | 8% | -1% | 4.6µM* | 5.8µM*
COCCCNC(=O)/C(C#N)=C/c1cccc(NC(=O)c2ccccc2Cl)c1 | 1% | -12% | 2.6µM* | 2.6µM*
CCOc1ccccc1CNS(=O)(=O)c1ccc(-c2coc(C)n2)cc1 | 2% | 2% | 16µM* | 16µM*
COc1ccc(CNC(=O)CCc2c(C)c3ccc(OC)c(C)c3oc2=O)cc1OC | 9% | 5% | -27% | -23%
COc1ccc(-c2cc(C3CCNCC3)[nH]n2)cc1 | nt | 1% | ? | ?
O=C(Nc1ccc2ccccc2c1)OC1CCS(=O)(=O)C1 (configuration not stated) | nt | -6% | 7% | -22%
CC(C)c1ccc(NC(=O)CN2CCN(c3ccccn3)CC2)cc1 | nt | -4% | -24% | -11%
O=C(O)c1ccc(Cl)c(S(=O)(=O)N(Cc2ccccc2)c2ccccc2)c1 | 0% | nt | 3% | 8%
CN(C)C(=O)/N=N/C(=O)N(C)C | -12%[56.1 µM] | nt | nt | nt
Cc1cc(NC(=O)C(C)Oc2ccccc2)no1 (configuration not stated) | nt | nt | 2% | -18%
COc1ccc(NC(=O)NNC(=O)c2ccc3ccccc3c2O)c(OC)c1 | 2% | 3% | -7% | 16%
O=C(Nc1cccc(F)c1)N1CCCC(CNS(=O)(=O)Cc2ccccc2)C1 (configuration not stated) | 2% | -1% | 3% | -10%
COCCCNC(=O)c1ccc(-n2c(-c3ccccc3)cc3c2CCCC3)cc1 | 1% | -14% | ? | 21µM*
O=C(NCc1cccc(F)c1)c1ccc2nc(N3CCOCC3)sc2c1 | nt | -10% | -2% | -26%
COc1ccc(Cl)cc1-c1cc(C(=O)NCc2cccs2)[nH]n1 | nt | -5% | 12µM* | ?
Cc1cnc(-n2ncc(C(=O)N[C@H]3CCCCNC3=O)c2C2CC2)nc1-c1cccs1 | nt | nt | -22% | -18%
C#CCOCCOCCOCCNc1nc(N2CCN(C(=O)[C@H]([C@@H](C)CC)n3cc([C@@H](N)CC(C)C)nn3)CC2)nc(N2CCN(C(=O)[C@H]([C@@H](C)CC)n3cc([C@@H](N)CC(C)C)nn3)CC2)n1 | 4% | -1% | 15µM* | ?
COc1ccc2cc3c(N)nn(C(=O)c4cccc(F)c4)c3nc2c1 | nt | 1% | ? | ?
O=C(C[C@H]1C/C=C\C[C@H](NC(=O)OCC2c3ccccc3-c3ccccc32)C(=O)O[C@H](c2ccccc2)CNC1=O)N[C@H](CO)Cc1ccccc1 | -2% | -3% | 3.3µM* | 3.7µM*
C#CCOCCOCCOCCNc1nc(N2CCN(C(=O)CCCCCCCCCCNC(=O)Cn3cc(CCCCCN)nn3)CC2)nc(N2CCN(C(=O)CCCCCCCCCCNC(=O)[C@H]([C@@H](C)CC)n3cc(CCCCCN)nn3)CC2)n1 | 6% | 1% | 23µM* | ?
Cc1ccc([C@@H]2CC(=O)[C@@H]3CN(S(=O)(=O)c4ccc(C)cc4)[C@H](c4ccccc4)C[C@@H]3N2S(=O)(=O)c2ccc(Cl)cc2)cc1 | nt | 0% | -12% | -16%
c1ccc(Cn2c[n+](Cc3ccccc3)c3ccccc32)cc1 | 4% | 0% | 3.3µM* | 2.9µM*
CS(=O)(=O)N1CCCc2cc(C(=O)Nc3cccc(C(F)(F)F)c3)ccc21 | 0% | -5% | ? | 18µM*
N=c1c(S(=O)(=O)c2ccc(Cl)cc2)cc2c(=O)n3ccccc3nc2n1C1CCCC1 | 3% | -2% | ? | ?
SMILES | TDP1 block | ClpP mod | TDP1 cell CPT | TDP1 cell noCPT
CSc1ccccc1OCc1cc(C(=O)N2CCN(C)C(c3ccccc3)C2)no1 (configuration not stated) | nt | 1% | 21µM* | -71%
COC(=O)c1ccc(CN2C(=O)C(C)N(C(=O)c3c(F)cccc3F)c3ccccc32)cc1 (configuration not stated) | nt | 0% | 15µM* | 8.2µM*
N#CC(C(=O)NC1CCCCC1)=C1CCCCCC1 | 8% | 16µM* | 0% | -12%
COC(=O)C1=C(C(=O)OC)[C@@H]2N(C)c3ccc(OC)cc3[C@@]23C[C@@H](C(=O)OC)N(S(=O)(=O)c2ccc(Br)cc2)C3=N1 | 17%[12.3 µM] | nt | nt | nt
OC(COc1ccccc1)CN1CCOCC1 (configuration not stated) | 5% | -1% | 0% | -3%
CCn1c2ccc(C)cc2c2nnc(SCCN3CCCCC3)nc21 | nt | -3% | ? | 16µM*
CC(=O)Nc1ccc(S(=O)(=O)N[C@@H](C)C(=O)OCc2cc([N+](=O)[O-])cc3c2OCOC3)cc1 | 1% | -2% | -7% | 15%
Cc1cccc(OCCSCc2nc3ccccc3[nH]2)c1 | 6% | -3% | 16µM* | 21µM*
O=C(COc1ccccc1Cl)OCc1cc(=O)n2nc(C3CC3)sc2n1 | 2% | -1% | -23% | -14%
CC(C)OCCCNC(=O)c1cccc2c1C(=O)c1ccc(Cl)cc1S2(=O)=O | 0% | 2% | -27% | -28%
O=C1[C@H]2[C@H]3[C@H](O)[C@H](O)C/C(=N/OC[C@@H](O)COCc4ccco4)[C@H]3CC[C@@H]2C(=O)N1c1cccc(Oc2ccccc2)c1 | 6%[21 µM] | nt | nt | nt
Cc1ccc(CNC(=O)C2CCN(S(=O)(=O)c3ccc(F)cc3)CC2)cc1 | nt | 0% | -20% | -23%
COc1ccc(-c2cc3nc(C4CCN(C(=O)OC(C)(C)C)CC4)c(C(=O)O)cn3n2)cc1 | 3% | ? | ? | ?
Cc1ccccc1NC(=O)C1CCN(S(=O)(=O)c2c(C)noc2/C=C/c2ccco2)CC1 | 2% | -7% | -5% | -13%
C/C(=N/NC(=O)OC(C)(C)C)c1ccco1 | 5% | -4% | 5% | -3%
CCC(Oc1ccccc1F)C(=O)Nc1cc(-c2ccccc2)no1 (configuration not stated) | 4% | -1% | ? | ?
CC(C)c1ccccc1OS(N)(=O)=O | nt | 1% | 3% | 2%
COC(=O)c1cc(S(=O)(=O)C(C)C)c(S(C)=O)s1 (configuration not stated) | 3% | nt | -97% | ?
CCC(C)Cn1cnc2c(SCc3ccccc3F)nc(N)nc21 (configuration not stated) | nt | nt | ? | 21µM*
O=C(NCCN1CCOCC1)C1(C(F)(F)F)C/C(=C\CCO)CCCO1 (configuration not stated) | 8% | nt | nt | nt
NC(=O)Cn1c(=O)n(CCCCCC(=O)NCc2ccc3c(c2)OCO3)c(=O)c2sccc21 | 0% | 1% | -14% | -12%
Cc1ccc2nc(C3CCCCC3)c(Cc3ccccc3)n2c1 | nt | 4% | 15µM* | 16µM*
O=[N+]([O-])c1ccc(-c2ccc(/C=N/Nc3nc(NCc4ccccc4)nc(N4CCOCC4)n3)o2)cc1 | 8% | nt | 9.2µM* | 16µM*
CC(C)(C)C1CCc2c(sc(NC(=O)c3cccc(Cl)c3)c2C(=O)NCc2ccco2)C1 (configuration not stated) | nt | -7% | -24% | 2%
Cc1ccc(C2=Nc3ccccc3N(CC(=O)NCc3ccc(Cl)cc3)C(=O)C2)cc1C | 3% | -3% | ? | 15µM*
Cc1ccc(C(=O)Nc2nnc(S(=O)(=O)N3CCc4ccccc43)s2)cc1 | -3% | 1% | -24% | -25%
Cc1ccc(CN2CCN(Cc3nc(C(C)C)cs3)CC2CCO)cc1 (configuration not stated) | 3% | 0% | ? | 12µM*
Cc1ccc2nc(Nc3ccc(C)c(C)c3)c3nncn3c2c1 | nt | 3% | ? | 21µM*

Source: PubChem BioAssay (National Center for Advancing Translational Sciences (NCATS))
